Unmarked numbers belong to inactive results.

The test system of one test is Vero E6 infected with SARS-CoV-2. Description: inhibition of SARS-CoV-2 cytopathic effect; higher = more antiviral protection, active = above 15. To be noted: 1 nM; 48 h. (In general: Damage to the host cells serves as the signal in cytopathic effect assays.)
In the case of `C1CCN2C[C@@H]3C[C@@H](CN4CCCC[C@@H]34)[C@H]2C1` [sparteine-sulfate], the “inhibition of SARS-CoV-2 cytopathic effect” value (“inhibition” below) is 0.15%.

With `Oc1c(I)cc(I)c(O)c1I` [riodoxol], the “inhibition” value was 0%.

`Nc1ccc(S(=O)(=O)c2ccc(N)cc2)cc1` [dapsone]: the “inhibition” value is -2.51%.

For the compound `CCCCC/C=C\C/C=C\C/C=C\C/C=C\CCCC(=O)Nc1ccc(O)cc1`, the “inhibition” value was -2.34%.

With `Cc1ccc(-c2cc(C(F)(F)F)nn2-c2ccc(S(N)(=O)=O)cc2)cc1` [celecoxib], the “inhibition” value was 1.41%.

In the case of `C=CC(=O)O` [acrylate], the “inhibition” value is 0.49%.

`CCOC(=O)c1c(C)n(C)c2ccc(O)cc12` [mecarbinate]: the “inhibition” value was -0.79%.

The same test, now with this note: 8.33 nM; 48 h.
With `O=Nc1c(-c2c(O)[nH]c3cc(Br)ccc23)[nH]c2ccccc12` [GSK-3-inhibitor-IX], the “inhibition” value was 0.68%.

In the case of `O=c1[nH]c2ccccc2c(=O)n1CCCN1CCN(c2ccccc2)CC1` [pelanserin], the “inhibition” value is 1.75%.

In the case of `C[C@]12C=CC(=O)C=C1CC[C@@H]1[C@@H]2[C@@H](O)C[C@@]2(C)[C@H]1CC[C@]2(O)C(=O)COC(=O)CCC(=O)O` [prednisolone-hemisuccinate], the “inhibition” value is 0.74%.

Take `CC(O)(P(=O)(O)O)P(=O)(O)O` [etidronic-acid]: the “inhibition” value was -1.84%.

With `COC(=O)[C@@]12OC[C@]34[C@H]([C@@H](O)[C@@H]1O)[C@@]1(C)CC(=O)C(O)=C(C)[C@@H]1C[C@H]3OC(=O)[C@H](OC(=O)/C=C(\C)C(C)C)[C@@H]24` [bruceantin], the “inhibition” value was 1.92%.
